Pf Dd2 growth = qHTS Primary assay for Inhibitors of Plasmodium falciparum Dd2 growth in vitro; P. falciparum Dd2 growth, SYBR Green, 72 h; Potency, µM (top dose mostly 28.9 µM), without a hit: at the highest dose activity, negative = inhibition, hits mostly inhibitors; hit rate 4.3% among 120,000; AID 1347417, 2020; active = well fitted inhibition curve with a large enough effect;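 note: plate controls were DMSO vehicle for no effect and reference drug for full effect; nearly all actives have a fitted effect of over 65% in size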
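Infected erythrocytes (Dd2, 0.3% parasitemia, 2.5% hematocrit final) are added to compound in RPMI-1640/Albumax II medium, grown 72 h at 37C in low oxygen, then lysed with saponin/Triton-X containing SYBR Green and read by fluorescence.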
An asterisk follows results filed as active; i = inactive; ! = a repeat was not active; [ ] = remark or other dose. This is one part of a sample in which hits are shown more often than they occur. Potency is the fitted concentration of half-maximal effect.

SMILES | Pf Dd2 growth
Cc1nc2cc(-c3ccccc3)nn2c(C)c1CCC(=O)Nc1ccc(F)cc1F | -10.1%
Cc1ccc(C)c(N2CCN(S(=O)(=O)c3ccc4[nH]c5c(c4c3)CCCCC5)CC2)c1 | 8.91µM*
COc1ccc(-c2nc(C)nc3c2CCN(Cc2cncs2)CC3)cc1 | i
COc1ccc(Nc2cnc3ccc(-c4ccc(OC)c(OC)c4)nn23)cc1 | 1.12µM*
O=C(Cn1ncn2nc(-c3cccs3)cc2c1=O)NCc1ccccc1Cl | 36.6%
CCOC(=O)c1c(NC(=O)COc2ccc(Br)cc2)sc(C(C)=O)c1C | i
COC(=O)[C@@H]1Cc2ncn(Cc3ccc(Cl)cc3)c2CN1S(=O)(=O)c1ccc(NC(C)=O)cc1 | -7.1%
COCc1nc2nc(-c3ccccc3)c(-c3cccnc3)cc2n1C | -6.0%[44.1 µM]
CCCCN(CC)CCCNC(=O)c1c(C)oc2ncnc(N3CCOCC3)c12 | 23.3%
O=[N+]([O-])c1cc(-c2nc(-c3ccccc3)no2)ccc1N1CCCCC1 | -11.9%
COc1ccc(NC(=O)c2sc3nc4c(cc3c2N)CCCCCC4)c(OC)c1 | -12.6%
COc1cccc(NC(=O)O[C@@H]2CO[C@H]3[C@@H]2OC[C@@H]3Nc2nccc(-c3cccc(F)c3)n2)c1 | i
Cc1c(C(=O)NCc2ccccc2Cl)cccc1-n1cnc2cccnc21 | i
COCc1nc2nc(-c3ccccc3)c(-c3ccc(OC)nc3)cc2n1C | -13.9%[44.1 µM]
COC1CN(C2CCN(C(=O)C3CCOCC3)CC2)C12CCOCC2 (stereo not drawn) | -1.6%
CCOc1ccc(NC(=O)c2ccc(F)c(S(=O)(=O)NCc3ccc4c(c3)OCO4)c2)cc1 | i
COc1cc(C2c3c(-c4ccccc4O)n[nH]c3C(=O)N2CCO)ccc1OCc1ccccc1 (stereo not drawn) | 11.2µM*
CC1(C)[C@H](Cc2cc(-c3ccc(F)cc3)on2)C[C@@H]1NCc1cccnc1 | 7.94µM*
Cc1nn(-c2ccccc2)c(OC(=O)c2ccccc2)c1S(=O)(=O)c1ccccc1 | 0.9%
CCN(CC)CC[C@H]1CN(C(=O)CC(C)(C)C)CC[C@H]1CC(=O)O | 6.2%[44.1 µM]
CC(C)c1nc2c(c(-c3ccc(O)cc3)n1)CCN(Cc1cncs1)CC2 | -7.9%
CCOC(=O)CC(NC(=O)CCc1c(C)nc2ncnn2c1C)c1ccc(OC(C)C)cc1 (stereo not drawn) | 31.3%
CN(Cc1ccco1)C1CCc2nn(C)c(=O)n2CC1 (stereo not drawn) | 44.3%
CSc1cccc(NC(=O)C2CCN(c3ncnc4c3nc3n4CCCCC3)CC2)c1 | 9.4%
O=C1CC(c2ccccc2)N(Cc2ccc3c(c2)CCO3)CCCCCCN1 (stereo not drawn) | 12.6µM*
SMILES | Pf Dd2 growth
COc1ccc(-c2ccccc2NC(=O)C2CCCN2S(C)(=O)=O)cc1 (stereo not drawn) | -6.1%
CCNc1ncc(CN2CCCC(CCc3cccc(C(F)(F)F)c3)C2)cn1 (stereo not drawn) | 7.94µM*
CC1=C(C(=O)OC(C)C)C(c2ccccc2F)N2C(CC(=O)N3CCCC3)=CSC2=N1 (stereo not drawn) | i
O=C(CC1N=C2c3ccccc3N=C(SCc3ccc(F)cc3)N2C1=O)NCCc1ccccc1 (stereo not drawn) | -18.2%
CCCCCC(=O)Nc1nc2c(s1)C[C@@H]1[C@](C)(CO)[C@H](O)CC[C@@]1(C)[C@@H]2CC(=O)NC1CCCC1 | 11.2µM*
CCc1ccc(-n2c(=O)c3ccc(C(=O)NCCc4ccccc4)cc3n(Cc3ccccc3C#N)c2=O)cc1 | 26.9%
Cc1cc(C(=O)Nc2ccc(-n3c(C)nc4ccccc4c3=O)cc2)ccc1[N+](=O)[O-] | -3.7%
O=C(Nc1cccc(F)c1)C1CCCN(S(=O)(=O)c2cccc3cccnc23)C1 (stereo not drawn) | -26.0%
CCOc1ccc(N2C(=O)N(Cc3ccc(C)cc3C)c3ccccc3S2(=O)=O)cc1 | 10µM*
Cc1nn(-c2ccccc2)c(C)c1[C@@H]1C=C[C@@H](NCc2cccc(C#N)c2)C1 | i
CCOc1ccccc1CN1CCN(S(=O)(=O)c2ccccc2)CC1 | 11.9%
CC(C)CC1=NS(=O)(=O)c2cc(NC(=O)C3CC3)ccc2N1c1ccccc1 | 2µM*
COc1ccc(OC)c(NC(=O)Cn2cc(S(=O)(=O)c3ccccc3)c(=O)c3cc(C)ccc32)c1 | i
CCCn1c(=NC(=O)c2c(-c3c(F)cccc3Cl)noc2C)c(C(=O)OCC)cc2c(=O)n3ccccc3nc21 | i
Cc1ccc(-c2noc([C@@H]3Cc4nc[nH]c4CN3C(=O)COCC(=O)O)n2)cc1 | 11.3%[44.1 µM]
Cc1ccc(SC2CCN(Cc3cc4n(n3)CCNC4)CC2)cc1 | 10µM*
Cc1ccc(-n2ncc(C(=O)N3CCN(Cc4ccccc4)CC3)c2C2CCN(C(=O)OC(C)(C)C)CC2)c(C)c1 | 8.91µM*
Cc1ccc(NC(=O)c2ccc(CN3C(=O)CCn4nc(C)cc43)cc2)c(Cl)c1 | 48.8%
CCCC1(CO)CCCN(Cc2cccc(N3CCOCC3)c2)C1 (stereo not drawn) | -8.4%
Cc1ccc(C2(O)CCN(c3ncccc3C(F)(F)F)CC2)nc1 | -19.1%
CCOC(=O)C1CCCN(C(=O)Cn2ncc3c4ccccc4n(C)c3c2=O)C1 (stereo not drawn) | -23.5%
COc1cccc(-c2ccc3c(N)c(C(=O)Nc4ccc(C)c(F)c4)sc3n2)c1 | 4.8%
CS(=O)(=O)N1C[C@H]2CCN(C(=O)Cc3ccccc3F)C[C@H]21 | 15.5%
CCOC(=O)c1ccccc1NC(=O)CN1CCCN(Cc2cc(C)ccc2C)S1(=O)=O | -14.9%
COc1ccc(OC)c(S(=O)(=O)NCCc2csc(-c3cccc(F)c3)n2)c1 | -25.9%
SMILES | Pf Dd2 growth
Cc1noc(C)c1-c1cc(-c2cccc(N[S+](C)(=O)[O-])c2)cn2cncc12 | i
O=C(Cn1cc(S(=O)(=O)c2ccc(Cl)cc2)c(=O)c2ccccc21)Nc1ccc2c(c1)OCO2 | i
COc1ccc(S(=O)(=O)NCCc2nnc3ccc(SCC(=O)Nc4ccccc4C)nn23)cc1 | -12.8%
COc1ccccc1Cn1c(CNS(=O)(=O)c2c(C)cc(C)cc2C)nc2cccnc21 | 12.6µM*
Fc1ccc2nc(CO[C@H]3CN(Cc4cccnc4)C[C@H]3F)[nH]c2c1 | -20.3%[44.1 µM]
c1ccc2c(-c3nc4ccncc4[nH]3)c[nH]c2c1 | 12.6µM*!
CCCOc1ccc(-c2nn(-c3ccccc3)cc2C2NC(=O)NC(C)=C2C(=O)OC)cc1C (stereo not drawn) | 10µM*
CC(C)C[C@@H]1N[C@H](C(=O)NCc2ccccc2Cl)Cc2c[nH]c3cccc1c23 | i
Cc1cc(Nc2cccc(F)c2)n2nc(-c3ccco3)nc2n1 | -16.2%
COc1ccc(-c2nc(CSCC(=O)N3CCN(c4ccc(OC)cc4)CC3)c(C)o2)cc1 | -11.0%
CC(C)NC(=O)N1CCC2(CC1)CN(C(=O)C1CCN(C)CC1)Cc1ccccc1O2 | -8.6%
COc1ccc(C)cc1NS(=O)(=O)c1cc2c3c(c1)CC(=O)N3CCC2 | 18.7%
CCN1c2cc(C(=O)Nc3ccc(Br)c(C)c3)ccc2C(=O)N2CCCCC21 (stereo not drawn) | 5.62µM*
O=C(O)CCC(=O)N1CCC2(CC1)CC(c1ccccc1)=NO2 | -0.8%
Cc1nc(CC2CCN(Cc3cc4n(n3)CCNC4)CC2)no1 | -5.3%
COC(=O)[C@H](Cc1ccc(OC)cc1)NC(=O)[C@H]1CN(C(=O)c2ccc(N(C)C)cc2)CCN1C(=O)C1CCCCC1 | 0.398µM*
COC(=O)c1ccccc1NC(=O)CN1C(=O)NC2(CCCCC2)C1=O | 1.6%
COC[C@@H]1CN(Cc2ccc(OC)c(C)c2)C[C@H]1C(=O)NC1CC1 | -2.1%

Source: PubChem
